Results on 40 molecules are retold here after PubChem BioAssay (Tox21).

Inconclusive results are not listed. Where a call stands in place of a potency, no number is given. Calls of active or inactive are those of the source. Calls come from the whole dose curve; as a rule, active = well fitted curve in the direction sought with a large enough effect in the repeat runs; inconclusive = weak or mixed curves; inactive = no such curve, though single readings can be large; an effect the other way counts as inactive or inconclusive.
Potency is the fitted concentration of half-maximal effect.

System in the first assay: not listed separately
Description: qHTS assay to identify small molecule agonists of the constitutive androstane receptor (CAR) signaling pathway - cell viability counter screen (AID 1224836). Note: nearly all actives have a fitted effect of over 45% in size. As to conditions: HepG2-CYP2B6-hCAR viability, CellTiter-Fluor, 23 h, PK11195 added to every well; series mostly up to 92.4 µM. In short, it runs like this: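 Cells were seeded and incubated 4 hrs. Compounds were added across 15 concentrations together with PK11195 at 0.75 uM final. Plates were incubated 23 hrs at 37 C. CellTiter-Fluor was added and fluorescence measured.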
Background: In qHTS, concentration-response curves come from the screen itself.
For the molecule `Cc1ccc(Cl)c(Nc2ccccc2C(=O)O)c1Cl`, the Potency result was “inactive”.
As for `C=C(C)C(=O)OCCOCCOC(=O)C(=C)C`, the Potency entry is “inactive”.
Same read-out and setting: to `CC(C)(c1ccccc1)c1ccccc1` belongs “inactive”; to `c1ccc(C[n+]2cccc3ccccc32)cc1`, “inactive”; to `CCC1CO1` (stereo not given), “inactive”.
Still for that read-out and setting: the entry for `Cc1cscn1` is “inactive”; for `CC1(C)S[C@@H]2[C@H](NC(=O)C(c3ccccc3)S(=O)(=O)O)C(=O)N2[C@H]1C(=O)O` (stereo not given in full) it is “inactive”; for `CC1(C)[C@@H](OC(=O)CCC(=O)O)CC[C@]2(C)[C@H]3C(=O)C=C4[C@@H]5C[C@@](C)(C(=O)O)CC[C@]5(C)CC[C@@]4(C)[C@]3(C)CC[C@@H]12` it is “inactive”.
For `CC(=O)Oc1ccc([N+](=O)[O-])cc1CCl`, the Potency is 43.3 µM (active).
On the same count and under the same terms, the figure for `CCCCCCCCCCCCCCN(CCO)CCO` is 61.1 µM (active); for `O=C(/C=C/c1ccc(O)c(O)c1)O[C@@H]1C[C@@](OC(=O)/C=C/c2ccc(O)c(O)c2)(C(=O)O)C[C@@H](O)[C@@H]1O` it is “inactive”; for `O[C@@H]1CO[C@H]2[C@@H]1OC[C@@H]2O` it is “inactive”.
The same measure, in the same setting: to `O=c1[nH]ncc2ccccc12` belongs “inactive”; to `O=C(CCCN1CC=C(n2c(=O)[nH]c3ccccc32)CC1)c1ccc(F)cc1`, “inactive”; to `C=C/C(C)=C/C/C=C(\C)CCC=C(C)C`, “inactive”.
With `CCOC(=O)c1ccc(C#Cc2ccc3c(c2)C(C)(C)CCS3)nc1`, the Potency entry is “inactive”.
On to `CCCCCCCCN`, for which the Potency result is “inactive”.
Still for that read-out and setting: to `CC1CC(C)C(=O)C1=O` (stereo not given) belongs “inactive”; to `COC(=O)CCS`, “inactive”; to `Cc1ccc2c(Br)cc(Br)c(O)c2n1`, “inactive”.
Turning to `CCC(OCCCOC)OC(C)=O` (stereo not given), the Potency entry is “inactive”.
Consider `CO[C@]1(NC(=O)CSC(F)F)C(=O)N2C(C(=O)O)=C(CSc3nnnn3CCO)CO[C@H]21`, for which the Potency entry is “inactive”.
Same read-out and setting: to `CCCCCCC(C)(C)C(=O)O` belongs “inactive”; to `O=C1CCCCCCCCCCOCCCCO1`, “inactive”; to `CCn1cc(C(=O)O)c(=O)c2cc(F)c(N3CCNCC3)cc21`, “inactive”.
On to `CCOc1ccccc1O[C@H](c1ccccc1)[C@H]1CNCCO1`, for which the Potency entry is “inactive”.
Same read-out and setting: to `Cc1[nH]cnc1CN1CCc2c(c3ccccc3n2C)C1=O` belongs “inactive”.
Still for that read-out and setting: to `CCCCCCCC/C=C\CCCCCCCCCCCC(=O)O` belongs “inactive”; to `Oc1cc2c(cc1O)[C@H]1c3ccc(O)c(O)c3OC[C@@]1(O)C2`, 49.2 µM (active).
On the same count and under the same terms, the entry for `O=C(OC(=O)c1ccccc1)c1ccccc1` is “inactive”.
As for `Brc1cc(Br)c(Oc2cc(Br)c(Br)cc2Br)cc1Br`, the Potency entry was “inactive”.
For the molecule `CCN(CC)CCNC(=O)COc1ccc(OC)cc1`, the Potency entry is “inactive”.
Same read-out and setting: the entry for `NNC(=O)CP(=O)(c1ccccc1)c1ccccc1` is “inactive”.
Same read-out and setting: the entry for `C=C(C)CCCC(C)CCO` (stereo not given) is “inactive”.
On the same count and under the same terms, the entry for `O=C(O)CCC(=O)C(=O)O` is “inactive”.
Take `Nc1ccc(N=Nc2ccccc2)c(N)c1`: the Potency was 30 µM (active).
The same measure, in the same setting: to `CC(C)=CCC1C(=O)N(c2ccccc2)N(c2ccccc2)C1=O` belongs “inactive”; to `COC(=O)CS`, “inactive”; to `CC(=O)OCC[N+](C)(C)C`, “inactive”.
As for `NCCNCCO`, the Potency entry was “inactive”.

System in the next assay: not listed separately
Description: qHTS assay to identify small molecule antagonists of the constitutive androstane receptor (CAR) signaling pathway - cell viability counter screen (AID 1224837). Note: nearly all actives have a fitted effect of over 45% in size. Conditions: HepG2-CYP2B6-hCAR viability, CellTiter-Fluor, 23 h, co-treated with 50 nM CITCO; series mostly up to 92.4 µM. Put shortly:
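Using CellTiter-Fluor, viability is scored in HepG2 cells stably carrying hCAR and a 2.2kb CYP2B6 reporter after 23 hr compound exposure across 15 concentrations, with CITCO present at 50 nM.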
Take `Cc1ccc(Cl)c(Nc2ccccc2C(=O)O)c1Cl`: the Potency result was “inactive”.
Still for that read-out and setting: to `CCC1CO1` (stereo not given) belongs “inactive”.
Turning to `Cc1cscn1`, the Potency entry was “inactive”.
For `CC1(C)S[C@@H]2[C@H](NC(=O)C(c3ccccc3)S(=O)(=O)O)C(=O)N2[C@H]1C(=O)O` (stereo not given in full), the Potency entry was “inactive”.
Same read-out and setting: to `O=C(/C=C/c1ccc(O)c(O)c1)O[C@@H]1C[C@@](OC(=O)/C=C/c2ccc(O)c(O)c2)(C(=O)O)C[C@@H](O)[C@@H]1O` belongs “inactive”; to `O[C@@H]1CO[C@H]2[C@@H]1OC[C@@H]2O`, “inactive”; to `CCOC(=O)c1ccc(C#Cc2ccc3c(c2)C(C)(C)CCS3)nc1`, “inactive”.
As for `CCC(OCCCOC)OC(C)=O` (stereo not given), the Potency entry is “inactive”.
Same read-out and setting: to `CO[C@]1(NC(=O)CSC(F)F)C(=O)N2C(C(=O)O)=C(CSc3nnnn3CCO)CO[C@H]21` belongs “inactive”; to `CCn1cc(C(=O)O)c(=O)c2cc(F)c(N3CCNCC3)cc21`, “inactive”; to `CCOc1ccccc1O[C@H](c1ccccc1)[C@H]1CNCCO1`, “inactive”.
Still for that read-out and setting: to `O=C(OC(=O)c1ccccc1)c1ccccc1` belongs “inactive”; to `NNC(=O)CP(=O)(c1ccccc1)c1ccccc1`, “inactive”.
On to `C=C(C)CCCC(C)CCO` (stereo not given), for which the Potency entry was “inactive”.
Regarding `O=C(O)CCC(=O)C(=O)O`, the Potency result is “inactive”.
On to `Nc1ccc(N=Nc2ccccc2)c(N)c1`, for which the Potency was 53.3 µM (active).
On the same count and under the same terms, to `COC(=O)CS` belongs “inactive”.

For a further assay, the target named is Nuclear receptor subfamily 1 group I member 3 (Homo sapiens) (UniProt Q14994). Description: qHTS assay to identify small molecule antagonists of the constitutive androstane receptor (CAR) signaling pathway (AID 1224838). Note: nearly all actives have a fitted effect of over 40% in size. As to conditions: HepG2-CYP2B6-hCAR luciferase, CITCO-stimulated, 24 h; series mostly up to 92.4 µM. Put shortly: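 Reporter luminescence was quantified after 24 h exposure of hCAR/CYP2B6-2.2kb double-stable HepG2 cells to compounds at 15 concentrations in the presence of 50 nM CITCO final.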
Nuclear receptor subfamily 1 group I member 3 (Homo sapiens), sequence (Q14994 whole entry, looked up): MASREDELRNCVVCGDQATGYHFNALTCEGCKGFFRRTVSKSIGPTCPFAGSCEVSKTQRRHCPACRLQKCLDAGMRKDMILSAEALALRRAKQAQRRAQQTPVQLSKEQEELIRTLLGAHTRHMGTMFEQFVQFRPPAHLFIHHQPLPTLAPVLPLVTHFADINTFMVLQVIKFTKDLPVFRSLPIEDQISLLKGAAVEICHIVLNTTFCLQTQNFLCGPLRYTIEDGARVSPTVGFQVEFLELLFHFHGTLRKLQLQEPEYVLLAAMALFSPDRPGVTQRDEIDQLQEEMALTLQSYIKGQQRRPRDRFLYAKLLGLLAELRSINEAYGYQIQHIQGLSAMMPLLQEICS
`C=C(C)C(=O)OCCOCCOC(=O)C(=C)C`: the Potency entry is “inactive”.
On the same count and under the same terms, to `CC(C)(c1ccccc1)c1ccccc1` belongs “inactive”.
Still for that read-out and setting: to `c1ccc(C[n+]2cccc3ccccc32)cc1` belongs “inactive”.
Regarding `CC1(C)[C@@H](OC(=O)CCC(=O)O)CC[C@]2(C)[C@H]3C(=O)C=C4[C@@H]5C[C@@](C)(C(=O)O)CC[C@]5(C)CC[C@@]4(C)[C@]3(C)CC[C@@H]12`, the Potency result was “inactive”.
With `CC(=O)Oc1ccc([N+](=O)[O-])cc1CCl`, the Potency entry was “inactive”.
Still for that read-out and setting: to `CCCCCCCCCCCCCCN(CCO)CCO` belongs 48.6 µM (active).
In the case of `O=c1[nH]ncc2ccccc12`, the Potency entry is “inactive”.
In the case of `O=C(CCCN1CC=C(n2c(=O)[nH]c3ccccc32)CC1)c1ccc(F)cc1`, the Potency result is “inactive”.
On the same count and under the same terms, to `C=C/C(C)=C/C/C=C(\C)CCC=C(C)C` belongs “inactive”; to `CCCCCCCCN`, “inactive”.
On the same count and under the same terms, the entry for `CC1CC(C)C(=O)C1=O` (stereo not given) is “inactive”.
With `COC(=O)CCS`, the Potency entry was “inactive”.
On the same count and under the same terms, to `Cc1ccc2c(Br)cc(Br)c(O)c2n1` belongs “inactive”.
Still for that read-out and setting: to `CCCCCCC(C)(C)C(=O)O` belongs “inactive”; to `O=C1CCCCCCCCCCOCCCCO1`, “inactive”; to `Cc1[nH]cnc1CN1CCc2c(c3ccccc3n2C)C1=O`, “inactive”.
Same read-out and setting: the entry for `CCCCCCCC/C=C\CCCCCCCCCCCC(=O)O` is “inactive”; for `Oc1cc2c(cc1O)[C@H]1c3ccc(O)c(O)c3OC[C@@]1(O)C2` it is 49.2 µM (active).
Consider `Brc1cc(Br)c(Oc2cc(Br)c(Br)cc2Br)cc1Br`, for which the Potency entry was “inactive”.
For the molecule `CCN(CC)CCNC(=O)COc1ccc(OC)cc1`, the Potency entry is “inactive”.
`CC(C)=CCC1C(=O)N(c2ccccc2)N(c2ccccc2)C1=O`: the Potency result is “inactive”.
The same measure, in the same setting: to `CC(=O)OCC[N+](C)(C)C` belongs “inactive”; to `NCCNCCO`, “inactive”.
